What all share (test): NCI-60 one-dose screen, 48 h (100 = growth as untreated, 0 = no growth, -100 = all killed)
One experiment deals with NCI-H23 lung. Conditions: 10 µM unless noted.
Another experiment relates to NCI-H226 lung. As to conditions: 10 µM unless noted.
In another experiment the test system is NCI-H322M lung. As to conditions: 10 µM unless noted.
A further experiment concerns HOP-92 NSCLC. As to conditions: 10 µM.
The test system of the next experiment is NCI-H522 lung. Conditions: 10 µM.
The subject of another experiment is A549/ATCC NSCLC. As to conditions: 10 µM unless noted.
The subject of the next experiment is 786-0 renal. As to conditions: 10 µM unless noted.
For the next experiment, the system named is COLO 205 colon. As to conditions: 10 µM unless noted.
The next experiment has as its system DU-145 prostate. Conditions: 10 µM unless noted.
The next experiment has as its system K-562 leukemia. Conditions: 10 µM unless noted.
The next experiment has as its system MALME-3M melanoma. Conditions: 10 µM unless noted.
The next experiment deals with MDA-MB-231 breast. As to conditions: 10 µM unless noted.
A further experiment has as its system RXF 393 renal. Conditions: 10 µM unless noted.
The next experiment has as its system SF-268 CNS. As to conditions: 10 µM unless noted.
A further experiment relates to SF-295 CNS. As to conditions: 10 µM unless noted.
The test system of another experiment is SF-539 CNS. As to conditions: 10 µM unless noted.
The subject of another experiment is UACC-257 melanoma. Conditions: 10 µM unless noted.
Another experiment deals with M14 melanoma. Conditions: 10 µM unless noted.
A further experiment relates to NCI-H460 lung. Conditions: 10 µM unless noted.

The structures appear in SMILES notation. About 83,000 compounds went through this panel and 20% of them were active in at least one assay; those are over-represented in the sample as a whole.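 The endpoint reported here, percent growth, reads 100 for growth as untreated, 0 for no net growth and -100 for all cells dead.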 Values without a mark were called inactive. Activity calls are given as the source filed them. How the source made its calls: active means growth percent below 10; inactive means the rest.

On to `CC(C)(C)c1ccc([I+]c2ccc(C(C)(C)C)cc2)cc1`, for which the growth is -13.7% (active) in the experiment on NCI-H23 lung; 23.8% in the experiment with NCI-H226 lung; 55.8% with NCI-H322M lung; -9.02% (active) in the experiment on HOP-92 NSCLC; 7.79% (active) in the experiment on NCI-H522 lung; 39.9% in the experiment on A549/ATCC NSCLC. In addition, the growth with 786-0 renal is 16.8%; in the experiment with COLO 205 colon it was -42.1% (active); with DU-145 prostate, -89.1% (active); in the experiment with K-562 leukemia it was 1.42% (active); in the experiment on MALME-3M melanoma it was -61.2% (active); in the experiment on MDA-MB-231 breast, -30.3% (active). In addition, the growth with RXF 393 renal is 0.632% (active); in the experiment with SF-268 CNS it was 1.36% (active); with SF-295 CNS, 23.7%; in the experiment on SF-539 CNS, 21.2%; in the experiment with UACC-257 melanoma, 1.08% (active); in the experiment on M14 melanoma, 2.73% (active).

Regarding `C=C(C)[C@@H]1CC[C@]2(COC(=O)c3ccccc3C(=O)O)CC[C@]3(C)[C@H](CC[C@@H]4[C@@]5(C)CCCNC(C)(C)[C@@H]5CC[C@]43C)[C@@H]12`, the growth with NCI-H23 lung was 80.7%; in the experiment on NCI-H226 lung, 66.3%; in the experiment with NCI-H322M lung it was 93.3%; in the experiment on NCI-H460 lung it was 55.9%; in the experiment on HOP-92 NSCLC, 86.1%; in the experiment with A549/ATCC NSCLC, 61.4%. Besides, the growth was 84.4% with 786-0 renal; 65.9% in the experiment on DU-145 prostate; 68.2% with MALME-3M melanoma; 94.3% in the experiment with MDA-MB-231 breast; 73.2% in the experiment on SF-268 CNS; 66.6% with SF-295 CNS. The growth is 75.7% with SF-539 CNS, 81.7% in the experiment with UACC-257 melanoma and 61.7% in the experiment with M14 melanoma.

Turning to `Cc1c(Cc2ccccc2)c(=O)oc2c(C)c(OCC(=O)n3nc(C#N)cc3N)ccc12`, the growth in the experiment on NCI-H23 lung is 96.5%; with NCI-H226 lung, 96.2%; in the experiment on NCI-H322M lung, 93.6%; in the experiment with NCI-H460 lung, 106%; with HOP-92 NSCLC, 89.1%; in the experiment on A549/ATCC NSCLC it was 106%. In addition, the growth in the experiment with 786-0 renal is 97%; with COLO 205 colon, 107%; in the experiment on DU-145 prostate it was 104%; in the experiment on K-562 leukemia it was 102%; in the experiment on MALME-3M melanoma it was 99.5%; in the experiment with MDA-MB-231 breast it was 103%. Also, the growth with RXF 393 renal is 119%; in the experiment with SF-268 CNS it was 97.1%; in the experiment on SF-295 CNS it was 94.7%; with SF-539 CNS it was 99.3%; with UACC-257 melanoma, 105%; with M14 melanoma, 96.3%.

Consider `COc1cc(N)c2nccc(C)c2c1OC`, for which the growth is 115% in the experiment with NCI-H23 lung; 101% in the experiment with NCI-H226 lung; 106% in the experiment with NCI-H322M lung; 81.7% with HOP-92 NSCLC; 133% in the experiment with NCI-H522 lung; 117% with A549/ATCC NSCLC. The growth was 103% in the experiment with 786-0 renal; 116% with COLO 205 colon; 100% with DU-145 prostate; 92.1% with K-562 leukemia; 95.8% in the experiment with MALME-3M melanoma; 91.2% in the experiment with MDA-MB-231 breast. Moreover, the growth in the experiment on RXF 393 renal is -4.59% (active); with SF-268 CNS, 114%; in the experiment on SF-295 CNS, 116%; with SF-539 CNS, 82%; with UACC-257 melanoma, 92.5%.

As to `COC(=O)c1ccc2[nH]c(O)c(C(=Nc3ccc(N(C)C(=O)CN4CCN(C)CC4)cc3)c3cccc(OC)c3)c2c1`, the growth was 7.62% (active) in the experiment on NCI-H23 lung; 32.4% in the experiment on NCI-H226 lung; 21.8% in the experiment with NCI-H322M lung; 7.31% (active) in the experiment on NCI-H460 lung; 48.3% in the experiment on HOP-92 NSCLC; 9.85% (active) with A549/ATCC NSCLC. In addition, the growth was 10.4% in the experiment on 786-0 renal; -55.8% (active) in the experiment with COLO 205 colon; 8.57% (active) in the experiment with DU-145 prostate; 3.85% (active) in the experiment with K-562 leukemia; -16.3% (active) in the experiment with MALME-3M melanoma; 13.1% with MDA-MB-231 breast. Besides, the growth with RXF 393 renal was -55.7% (active); with SF-268 CNS, 6.71% (active); with SF-295 CNS, 29.9%; in the experiment with SF-539 CNS it was -11.2% (active); with UACC-257 melanoma, 31.8%; in the experiment on M14 melanoma, 8.85% (active).

On to `O=C1C(=O)c2ccccc2C(O)=C1CCCc1ccc(Oc2ccccc2)cc1`, for which the growth in the experiment with NCI-H23 lung was 75%; in the experiment with NCI-H226 lung, 46.5%; with NCI-H322M lung it was 62.2%; with NCI-H460 lung it was 32.7%; with HOP-92 NSCLC it was 54.5%; with A549/ATCC NSCLC it was 82.2%. For the same molecule, the growth in the experiment on 786-0 renal is 37.5%; in the experiment on COLO 205 colon it was 111%; in the experiment on DU-145 prostate it was 85.4%; with K-562 leukemia it was 34%; in the experiment with MALME-3M melanoma, 54.7%; in the experiment with MDA-MB-231 breast, 89.1%. The growth in the experiment on RXF 393 renal is 92.9%; in the experiment with SF-268 CNS, 47.2%; in the experiment on SF-295 CNS, 92.9%; in the experiment with SF-539 CNS it was 68.6%; with UACC-257 melanoma it was 51.5%; in the experiment on M14 melanoma it was 41.3%.

In the case of `COc1nc(OC)nc(-c2cc(-c3cc(OC)c(OC)c(OC)c3)no2)n1`, the growth in the experiment on NCI-H23 lung is 101%; with NCI-H226 lung, 92.8%; with NCI-H322M lung, 115%; in the experiment with NCI-H460 lung, 101%; in the experiment with HOP-92 NSCLC, 95.4%; with A549/ATCC NSCLC it was 88.8%. The growth was 93.9% in the experiment on 786-0 renal; 105% in the experiment with DU-145 prostate; 95.1% in the experiment on K-562 leukemia; 110% in the experiment on MALME-3M melanoma; 90.5% in the experiment on MDA-MB-231 breast; 94.8% with RXF 393 renal. In addition, the growth was 100% with SF-268 CNS; 104% in the experiment with SF-295 CNS; 112% in the experiment with SF-539 CNS; 99.6% with UACC-257 melanoma; 111% in the experiment with M14 melanoma.

Take `CCCOC(=O)c1c(C)n(C)c2scc[n+]12`: the growth was 29% in the experiment on NCI-H23 lung; 87.2% with NCI-H226 lung; 51.2% with NCI-H322M lung; 30.1% in the experiment on HOP-92 NSCLC; 79.2% in the experiment on NCI-H522 lung; 62.9% in the experiment on A549/ATCC NSCLC. Further, the growth is 62.9% with 786-0 renal; 84.9% in the experiment with COLO 205 colon; 77.8% in the experiment on DU-145 prostate; 65% with K-562 leukemia; 92.5% in the experiment on MALME-3M melanoma; 80.1% with MDA-MB-231 breast. Also, the growth with RXF 393 renal was 67.8%; with SF-268 CNS, 89.3%; in the experiment on SF-295 CNS, 54.1%; in the experiment on SF-539 CNS, 81.1%; in the experiment on UACC-257 melanoma it was 78.8%.

With `COc1cc(OC)c(NC(=O)n2ncc3cc(Nc4ncnc5ccccc45)ccc32)cc1Cl`, the growth was 97.5% in the experiment on NCI-H23 lung; 104% in the experiment on NCI-H226 lung; 14.1% in the experiment with NCI-H322M lung; 108% with NCI-H460 lung; 87.3% with HOP-92 NSCLC; 80.3% in the experiment with A549/ATCC NSCLC. The growth in the experiment with 786-0 renal was 73.1%; in the experiment on DU-145 prostate, 56.9%; with K-562 leukemia it was 99.4%; in the experiment with MALME-3M melanoma, 110%; with MDA-MB-231 breast, 97.2%; with RXF 393 renal, 88.4%. For the same molecule, the growth with SF-268 CNS was 87.4%; with SF-295 CNS it was 98.7%; with SF-539 CNS, 99.5%; in the experiment on UACC-257 melanoma it was 118%; in the experiment on M14 melanoma it was 100%.

Source of the values: PubChem BioAssay (NCI).
